IP6K1 inh = blocks human inositol hexakisphosphate kinase 1; AID 1645851; activity change, % (series mostly up to about 58 µM); IP6K1 kinase, ADP-Glo luminescence, 2 h; hits give low values; 140,000 tested, 0.81% active; in the data active = activity change below about -25%; also: % is scaled to controls: 0 for no effect and ±100 for the full control effect
Target sequence (Q92551 whole entry, looked up): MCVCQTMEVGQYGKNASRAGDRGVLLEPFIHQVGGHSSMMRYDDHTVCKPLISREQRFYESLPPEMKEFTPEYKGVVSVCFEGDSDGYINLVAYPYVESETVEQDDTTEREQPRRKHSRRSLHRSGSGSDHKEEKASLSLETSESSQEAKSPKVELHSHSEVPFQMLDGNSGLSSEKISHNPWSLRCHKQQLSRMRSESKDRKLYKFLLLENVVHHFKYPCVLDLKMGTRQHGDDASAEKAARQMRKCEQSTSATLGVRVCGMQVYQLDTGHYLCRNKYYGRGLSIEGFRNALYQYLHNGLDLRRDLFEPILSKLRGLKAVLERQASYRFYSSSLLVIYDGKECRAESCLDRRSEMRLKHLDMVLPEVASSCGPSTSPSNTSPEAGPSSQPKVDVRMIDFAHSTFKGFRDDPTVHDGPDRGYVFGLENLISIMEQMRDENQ
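ADP-Glo luminescence measures ADP made by human IP6K1 during a 2 h RT reaction with ATP/IP6 (mix at 1.3 mM/130 uM); top library doses 57.5 and 19.1 uM final.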
KDM5B inhibitor = blocks human KDM5B histone demethylase activity; Q9UGL1; KDM5B demethylase, FDH-coupled NADH fluorescence (FDH is formaldehyde dehydrogenase); Potency, µM (top dose mostly 57.7 µM), hits mostly inhibitors; 220,000 tested, 2.6% active; active = well fitted inhibition curve with a large enough effect; inconclusive = small, poorly fitted or top-dose-only effect; inactive = no such curve, though single readings can be large or run the other way; also: potency is read from the fitted curve at half-maximal effect; 0% is about no effect; nearly all actives have a fitted effect of over 70% in size
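KDM5BΔAP (200 nM final) in 50 mM HEPES pH 7.5, 0.01% Tween-20 was preincubated 10 min at RT with compound over a concentration range. Substrate mix (H3K4me3 12.5 µM, α-KG 25 µM, Fe²⁺, ascorbate, NAD⁺, FDH) was added, and NADH fluorescence change over 30 min gave dose-response curves.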
* = called active by the depositor; i = inactive; ? = inconclusive; . = not tested or not shown. Shown are actives, neighbours in structure and some others; about 2.8% of the full set was active somewhere.

SMILES | IP6K1 inh | KDM5B inhibitor
CC(C)CCNC[C@H]1O[C@H](Cc2cc(CN3CCCCC3)on2)CC[C@@H]1O | 7 | i
Fc1ccc(N2CCN(c3cnc4ccccc4n3)CC2)cc1 | . | i
CCNc1ncc(C(=O)N(CCc2ccccc2)Cc2ccco2)cn1 | 4 | 28µM*
O=C(c1ccncc1)N1CCC2(CC1)CC(N(Cc1ccc(F)cc1)C1CC1)CCO2 (stereo not drawn) | 1 | 32µM*
CCc1ccc(C(=O)Oc2ccc(Br)cc2)cc1 | . | i
C[S+](=O)([O-])N1CC2(Cc3ccccc31)CN(C(=O)Cc1cccc(Cl)c1)C2 | 0 | ?
COCC(=O)N[C@H]1C[C@@H](CO)N(Cc2cccc(C#N)c2)C1 | 3 | i
Fc1cccc(CN2CCCC3(CCN(c4cnccn4)C3)C2)c1F (stereo not drawn) | -3 | 28µM*
COc1ccc(CNC(=O)c2ccc3c(c2)NC(=O)CS3)cc1OC | . | i
CN1C[C@@H](NC(=O)c2ccc3c(c2)OCO3)C[C@H]1c1nc(-c2ccc(Cl)cc2)no1 | -2 | 32µM*
COc1ccc(NC(=O)C2=C(C)Nc3ncnn3C2c2sccc2C)cc1 (stereo not drawn) | 0 | i
CCc1ccc(N2CC(c3noc(-c4ccc5c(c4)OCO5)n3)CC2=O)cc1 (stereo not drawn) | 6 | 32µM*
COCC(=O)N[C@@H]1CN(C(=O)C2(c3ccccc3)CC2)CC[C@@H]1c1nc(C)no1 | 18 | i
CCOc1ccc2c(n1)CCN(C(=O)c1ccsc1)C2 | -11 | i
CC(C)(C)CC(=O)NCC1CN(Cc2ccccc2)CCO1 (stereo not drawn) | . | i
CCC(=O)N1CCc2c(sc3ncnc(NCc4ccccn4)c23)C1 | -8 | 28µM*
COc1ccc(Cl)cc1-c1ccc2c(c1)C(=O)N1CC[C@H](N)C[C@H]1C(=O)N2 | -11 | ?
Cc1ccc(S(=O)(=O)N[C@H]2CO[C@H]3[C@@H]2OC[C@H]3OCC(N)=O)cc1 | 6 | i
O=C(NC1CCCC1)c1ccc(-c2ccc(N3CCCCC3)nc2)cc1 | 2 | 11µM*
COCCN(C)C[C@@H]1CN(c2cc(C)c3ccc(SC)cc3n2)C[C@@H]1CO | 5 | 28µM*
c1ccc(CN2CCC[C@H]2c2nc(-c3ccnc(N4CCOCC4)c3)no2)cc1 | 4 | 35µM*
Cc1cc(NC(=O)c2ccc(Cl)o2)no1 | . | i
COc1ccc(CN2CCOc3nc(-c4ccc(F)cc4F)ncc3C2=O)cc1 | 5 | i
CC(C)c1nc2nccc(-c3ccco3)n2n1 | -1 | ?
COc1ccc(CN[C@H]2[C@H](O)[C@H](O)C[C@@H]2c2ccc(N3CCOCC3)nc2)cn1 | -4 | 32µM*
SMILES | IP6K1 inh | KDM5B inhibitor
COC(=O)c1c(NC(C)=O)c2cc(NC3CCCC(C)(C)C3)cnc2n1CC1CCCO1 (stereo not drawn) | 1 | ?
C[S+](=O)([O-])c1ccc(-c2nc(C(=O)NCCc3ccc(Cl)cc3)n3ccccc23)cc1 | 19 | 89µM*
CN(C)c1ccc(-c2nnnn2[C@H]2CO[C@H]3[C@@H]2OC[C@@H]3NC(=O)Nc2ccc(Oc3ccccc3)cc2)cc1 | 4 | 13µM*
CCc1cc(CN2C[C@H](NC(=O)c3ncn[nH]3)C[C@H]2C(=O)NC(C)C)on1 | 0 | i
C=CCn1c(SCC)nc2c1c(=O)n(C)c(=O)n2C | . | i
COCCC(=O)N[C@H]1CC[C@]2(C)CCC([C@H](C)C(=O)NCc3cccs3)[C@H](O)[C@H]2[C@@H]1C (stereo partly drawn) | -3 | i
CCc1n[nH]c(CC2CCN(C(=O)C3(c4ccccc4)CC3)CC2)n1 | -3 | i
Cn1cnc2c(=O)oc3ccc(S(=O)(=O)N4CCN(c5ccccc5)CC4)cc3c21 | 37 | i
COc1ccc(CNC(=O)c2cc(NC(C)=O)cc3nc(C)ccc23)c(OC)c1 | 6 | ?
Cc1oc2c(c1C(=O)NCc1cccnc1)CN(Cc1ccc(F)cc1)CC2 | 7 | i
COC[C@@H]1CN(C(=O)c2ccc(C)[nH]c2=O)C[C@H]1c1ccncc1 | -10 | ?
O=C(NCc1nnc2cc(-c3nc(C4CC4)no3)ccn12)c1nccc2ccccc12 | 6 | 28µM*
COc1cc(OC)cc(C(=O)NCC(c2cccs2)S(=O)(=O)c2ccc(F)c(C)c2)c1 (stereo not drawn) | 15 | ?
O=C(Nc1cccc(Cl)c1)c1ccc2nnc(-c3ccc(Cl)cc3)n2c1 | -3 | .
O=C(Cn1ccn2nc3c(c2c1=O)CCCC3)NCc1ccccc1 | -14 | 25µM*
COCCNC(=O)c1nc2nc(-c3ccccc3)c(Cl)cc2n1C | 2 | 40µM*
Cc1noc(C)c1CC(=O)N[C@@H]1CN(c2ccncn2)C[C@H]1CN(C)C | 4 | i
COc1ccccc1CN1CCNc2cnc(Nc3ccccc3)cc2C1 | -19 | ?
CNC(=O)c1cc(C)nc2onc(C3CCN(C(=O)c4ccccc4F)C3)c12 (stereo not drawn) | 0 | .
CCOC(=O)c1cc(S(=O)(=O)N(C)CC(=O)N2CCN(c3ccc(Cl)cc3)CC2)cn1C | . | i
COc1ccc(-c2cc3nc4c(c(=O)n3[nH]2)CCN(C(=O)COc2ccccc2C)C4)cc1 | 29 | 32µM*
N#Cc1cc(-n2ccnc2-c2cc3n(n2)CCCNC3)ccc1N1CCCC1 | 52 | 28µM*
CCOc1ccc(-c2cc3c(=O)n(CCNC(=O)c4cccc5[nH]ccc45)ccn3n2)cc1 | -1 | 28µM*
COc1ccc(N(Cc2cccs2)C(=O)Nc2cccc(Cl)c2)cc1 | 2 | ?
O=C(NC1CCCC1)C1CCCN(C2CCN(C3Cc4ccccc4C3)CC2)C1 (stereo not drawn) | 7 | 32µM*
SMILES | IP6K1 inh | KDM5B inhibitor
CC(=O)Nc1ccc(CN2CCC3(C2)NC(=O)c2ccccc2O3)cc1 (stereo not drawn) | 4 | i
O=C(NC1CCCC1)c1cc(C2CC2)nc2onc(C3CCNCC3)c12 | 6 | 79µM*
CN(C)c1ccc(C(=O)NC2CCCN(c3cc(-c4ccccc4)[nH]n3)C2)cc1 (stereo not drawn) | 7 | i
CCn1cc(-c2ccc(Cl)cc2)cc1C(=O)N1CCN(C(C)C)CC1 | -7 | i
O=C(c1ccc(-c2ncc3cnc(C4=CCOCC4)cn23)cc1)N1CCc2ccccc2C1 | -3 | 28µM*
COc1ccc(Cl)cc1-c1ccc2c(c1)C(=O)N1CCN(C(=O)CC3(CC(=O)O)CCCC3)C[C@H]1C(=O)N2 | 4 | i
O=c1cc(N2CCOCC2)oc2c(Nc3ccccc3)nccc12 | -8 | i
c1cn(-c2ccc3cn[nH]c3c2)c(-c2cc3n(n2)CCCNC3)n1 | -6 | i
COc1ccccc1OCCNC(=O)c1ccc(Cn2ccn3nc4c(c3c2=O)CCCC4)cc1 | 32 | 25µM*
CCCOc1nccnc1NC1CCN(C(=O)c2ccncc2)CC1 | -1 | 28µM*
COCCCNc1ncnc2sc3c(c12)CCN(Cc1cccnc1)C3 | -7 | i
COc1ccc(OC)c(C(=O)COC(=O)CCSc2ccccc2Cl)c1 | . | i
O=[N+]([O-])c1cccc(-c2noc([C@@H]3Cc4nc[nH]c4CN3CC3CCCCC3)n2)c1 | 6 | ?
CC1(CCCCN2CCOCC2)COc2ccc(C(=O)NCc3ccco3)cc2N1 (stereo not drawn) | 2 | 35µM*
Cc1noc(C)c1Cc1c(C(=O)N2CCC(C3CCNC3)CC2)noc1C (stereo not drawn) | -3 | i
O=C(C1CCCC1)N1CCC2(CCCN(Cc3cccc(F)c3F)C2)C1 (stereo not drawn) | -7 | i
O=C(c1ccccc1F)N1C[C@@H](CO)[C@H](c2nc(C3CC3)no2)C1 | -9 | i
COc1ccc(C(=O)N2CCc3nn(C)c(=O)n3CC2)cn1 | -5 | i

High-throughput results (PubChem BioAssay)
